Laboratory results reported in PubChem BioAssay (NCI).
About 79,000 compounds went through this panel and 15% of them were active in at least one assay; those are over-represented in the sample as a whole. Calls of active or inactive are those of the source. Cut-off read from the data, not from the text of the source: active = growth inhibition above about 70%; inactive = the rest.

Tests used:
[1] = NCI Yeast Anticancer Drug Screen. Data for the rad52 strain (AID 147);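 note: 0% = growth of vehicle-treated control cultures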; details: S. cerevisiae rad52 mutant growth inhibition, hits give high values
Summary of the method: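 Growth of repair-deficient yeast cells was compared between compound-treated and vehicle-treated cultures to give percent inhibition.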

[2] = NCI Yeast Anticancer Drug Screen. Data for the wt1 strain (AID 149);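 note: 0% = growth of vehicle-treated wt1 cultures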; details: S. cerevisiae wt1 strain (SPY 50644) growth inhibition, hits give high values
Summary of the method: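 Readout: yeast growth inhibition, normalised to vehicle controls, in the wt1 strain exposed to test compounds.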

[3] = NCI Yeast Anticancer Drug Screen. Data for the rad50EPP+ strain (AID 151);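 note: 0% = growth of vehicle-treated control cultures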; details: S. cerevisiae rad50 mutant strain, hits give high values
Summary of the method: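 Measured: growth inhibition of rad50EPP+ yeast. Reference: vehicle-treated controls. Screen uses strains with defined genetic alterations in DNA damage repair or cell cycle control.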

[4] = NCI Yeast Anticancer Drug Screen. Data for the mgt1 strain (AID 153); details: S. cerevisiae mgt1 mutant growth inhibition, hits give high values
Summary of the method: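 Compounds were applied to mgt1 mutant yeast, and growth was then compared against vehicle-treated control cultures to give percent inhibition.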

[5] = NCI Yeast Anticancer Drug Screen. Data for the rad50 strain (AID 155);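 note: 0% = growth of vehicle-only cultures of the same strain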; details: S. cerevisiae rad50 strain growth inhibition, hits give high values
Summary of the method: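 Compounds were tested on a yeast strain with an engineered DNA damage repair alteration; the reported value is growth inhibition normalised to vehicle treatment.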

[6] = NCI Yeast Anticancer Drug Screen. Data for the mec2-1 strain (AID 157); details: S. cerevisiae mec2-1 strain, hits give high values
Summary of the method: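 Compounds were applied to mec2-1 yeast cells. Their growth was then compared with that of vehicle-treated cultures to give growth inhibition.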

[7] = NCI Yeast Anticancer Drug Screen. Data for the rad14 strain (AID 159);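 note: 0% = growth of vehicle-treated control cultures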; details: S. cerevisiae rad14 strain growth inhibition, hits give high values
Summary of the method: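 Compound-treated yeast with a defined DNA-repair lesion; growth inhibition normalised to vehicle-treated cultures.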

[8] = NCI Yeast Anticancer Drug Screen. Data for the sgs1 mgt1 strain (AID 161);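 note: 0% = growth of cultures given vehicle only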; details: S. cerevisiae sgs1 mgt1 strain, hits give high values
Summary of the method: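 This yeast growth screen uses a strain with defined DNA-repair lesions; compound-treated growth is compared with vehicle-treated growth.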

[9] = NCI Yeast Anticancer Drug Screen. Data for the CLN2oe strain (AID 163);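 note: 0% = growth of vehicle-only control cultures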; details: S. cerevisiae CLN2oe strain, hits give high values
Summary of the method: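 Cells of an engineered yeast line with disturbed cell-cycle regulation are treated with compound. Inhibition of growth is then calculated relative to the vehicle-treated reference.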

[10] = NCI Yeast Anticancer Drug Screen. Data for the cln2 rad14 strain (AID 165);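 note: 0% = growth equal to vehicle treated cultures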; details: S. cerevisiae cln2 rad14 strain, hits give high values
Summary of the method: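 Strain: cln2 rad14 yeast, altered in cell cycle control and DNA damage repair. Read-out: growth inhibition vs vehicle.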

[11] = NCI Yeast Anticancer Drug Screen. Data for the bub3 strain (AID 167); details: S. cerevisiae bub3 mutant strain, hits give high values
Summary of the method: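 Growth of a checkpoint-deficient yeast mutant is measured after compound exposure. Values represent inhibition relative to vehicle.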

[12] = NCI Yeast Anticancer Drug Screen. Data for the wt2 strain (AID 169);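 note: 0% = growth of vehicle-treated yeast cultures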; details: S. cerevisiae wt2 strain growth inhibition, hits give high values
Summary of the method: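 Growth of compound-treated yeast is measured and expressed as inhibition relative to vehicle-only controls.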

[13] = NCI Yeast Anticancer Drug Screen. Data for the mlh1 strain (AID 171);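 note: 0% = growth of vehicle-treated control cultures of the same strain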; details: S. cerevisiae mlh1 strain growth inhibition, hits give high values
Summary of the method: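 Test agents were incubated with yeast bearing a defined DNA damage repair or cell cycle control alteration; values are growth inhibition normalised to vehicle-treated cultures.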

[14] = NCI Yeast Anticancer Drug Screen. Data for the sgs1 strain (AID 173);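 note: 0% = growth of vehicle-only control cultures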; details: S. cerevisiae sgs1 mutant, hits give high values
Summary of the method: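 Strain with an altered DNA repair or cell cycle pathway exposed to compound. Growth then measured. Value = inhibition versus vehicle control.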

[15] = NCI Yeast Anticancer Drug Screen. Data for the mlh1 rad18 strain (AID 175); details: S. cerevisiae mlh1 rad18 strain growth inhibition, hits give high values
Summary of the method: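 A repair-deficient yeast strain is exposed to test compound, and growth is scored relative to vehicle-treated controls.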

[16] = NCI Yeast Anticancer Drug Screen. Data for the rad18 strain (AID 177); details: S. cerevisiae rad18 mutant growth inhibition, hits give high values
Summary of the method: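 DNA-repair-defective yeast; compound treatment; growth inhibition scored against vehicle.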

[17] = at 5.0 µM (retest, dose inferred, filed as 0.5)
[18] = at 50.0 µM (retest, dose inferred, filed as 5.0)

Measured: growth inhibition

CCOP(=O)(OCC)C(Cc1ccccc1)N=C(c1ccccc1)c1ccccc1 (stereo not drawn)
active: [1]; at 33.0 µM 91% | [1]; at 100.0 µM 98% | [2]; at 33.0 µM 95% | [2]; at 100.0 µM 98% | [3]; at 33.0 µM 81% | [3]; at 100.0 µM 94% | [4]; at 33.0 µM 86% | [4]; at 100.0 µM 98% | [5]; at 33.0 µM 96% | [5]; at 50.0 µM 98.6% | [5]; at 100.0 µM 98% | [6]; at 33.0 µM 97% | [6]; at 50.0 µM 70.5% | [6]; at 100.0 µM 98% | [7]; at 33.0 µM 73% | [7]; at 100.0 µM 98% | [8]; at 50.0 µM 98.8% | [9]; at 33.0 µM 87% | [9]; at 100.0 µM 98% | [10]; at 50.0 µM 97.8% | [11]; at 33.0 µM 88% | [11]; at 50.0 µM 99% | [11]; at 100.0 µM 98% | [12]; at 33.0 µM 97% | [12]; at 100.0 µM 98% | [13]; at 33.0 µM 90% | [13]; at 100.0 µM 98% | [14]; at 33.0 µM 93% | [14]; at 100.0 µM 97% | [15]; at 50.0 µM 98.7% | [16]; at 33.0 µM 87% | [16]; at 100.0 µM 98%
inactive: [1]; at 1.2 µM -21% | [1]; at 3.7 µM -16% | [1]; at 11.0 µM 4% | [2]; at 1.2 µM -18% | [2]; at 3.7 µM -28% | [2]; at 11.0 µM -5% | [3]; at 1.2 µM 8% | [3]; at 3.7 µM 12% | [3]; at 11.0 µM 44% | [4]; at 1.2 µM 16% | [4]; at 3.7 µM -6% | [4]; at 11.0 µM 10% | [5]; at 1.2 µM -12% | [5]; at 3.7 µM -7% | [5]; [17] 12% | [5]; at 11.0 µM 27% | [5]; [18] 7% | [6]; at 1.2 µM 18% | [6]; at 3.7 µM 8% | [6]; [17] -3% | [6]; at 11.0 µM 18% | [6]; [18] 4% | [7]; at 1.2 µM 2% | [7]; at 3.7 µM -6% | [7]; at 11.0 µM -8% | [8]; [17] -14% | [8]; [18] -1% | [9]; at 1.2 µM -50% | [9]; at 3.7 µM -18% | [9]; at 11.0 µM -21% | [10]; [17] -1% | [10]; [18] -1% | [11]; at 1.2 µM -35% | [11]; at 3.7 µM -35% | [11]; [17] -7% | [11]; at 11.0 µM -41% | [11]; [18] -11% | [12]; at 1.2 µM 6% | [12]; at 3.7 µM 6% | [12]; at 11.0 µM -2% | [13]; at 1.2 µM 1% | [13]; at 3.7 µM 0% | [13]; at 11.0 µM 5% | [14]; at 1.2 µM 7% | [14]; at 3.7 µM 10% | [14]; at 11.0 µM 15% | [15]; [17] -18% | [15]; [18] 22% | [16]; at 1.2 µM 8% | [16]; at 3.7 µM 4% | [16]; at 11.0 µM 29%
